Measurements reported in PubChem BioAssay (NCI).
About 79,000 compounds went through this panel and 15% of them were active in at least one assay; those are over-represented in the sample as a whole. Calls of active or inactive are those of the source. Cut-off read from the data, not from the text of the source: active = growth inhibition above about 70%; inactive = the rest.

Columns and labels:
[1] = NCI Yeast Anticancer Drug Screen. Data for the mlh1 strain (AID 171);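 note: 0% = growth of vehicle-treated control cultures of the same strain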; conditions: S. cerevisiae mlh1 strain growth inhibition, hits give high values
In short: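 A yeast strain with a defined genetic lesion serves as the test organism. Cultures receive compound or vehicle, and growth is measured.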

[2] = NCI Yeast Anticancer Drug Screen. Data for the sgs1 strain (AID 173);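 note: 0% = growth of vehicle-only control cultures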; conditions: S. cerevisiae sgs1 mutant, hits give high values
In short: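 A genetically defined yeast mutant is incubated with the test compound, and its growth is compared to that of the same strain given vehicle.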

[3] = NCI Yeast Anticancer Drug Screen. Data for the mlh1 rad18 strain (AID 175); conditions: S. cerevisiae mlh1 rad18 strain growth inhibition, hits give high values
In short: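 Steps: expose repair-defective yeast to compound; measure growth; express inhibition against vehicle-treated controls.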

[4] = NCI Yeast Anticancer Drug Screen. Data for the rad18 strain (AID 177); conditions: S. cerevisiae rad18 mutant growth inhibition, hits give high values
In short: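 Measured value is growth inhibition of a yeast strain bearing a DNA repair alteration, referenced to vehicle-treated cells.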

[5] = NCI Yeast Anticancer Drug Screen. Data for the rad52 strain (AID 147);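 note: 0% = growth of vehicle-treated control cultures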; conditions: S. cerevisiae rad52 mutant growth inhibition, hits give high values
In short: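 Here a repair-compromised yeast strain receives each compound; its growth is then quantified and normalised to vehicle-only controls.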

[6] = NCI Yeast Anticancer Drug Screen. Data for the wt1 strain (AID 149);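 note: 0% = growth of vehicle-treated wt1 cultures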; conditions: S. cerevisiae wt1 strain (SPY 50644) growth inhibition, hits give high values
In short: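 wt1 yeast, compound-treated; % growth inhibition vs vehicle control.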

[7] = NCI Yeast Anticancer Drug Screen. Data for the rad50EPP+ strain (AID 151);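 note: 0% = growth of vehicle-treated control cultures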; conditions: S. cerevisiae rad50 mutant strain, hits give high values
In short: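 Read-out is yeast growth inhibition relative to vehicle; cells used were the rad50EPP+ strain.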

[8] = NCI Yeast Anticancer Drug Screen. Data for the rad50 strain (AID 155);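 note: 0% = growth of vehicle-only cultures of the same strain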; conditions: S. cerevisiae rad50 strain growth inhibition, hits give high values
In short: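 Genetically altered yeast (DNA repair pathway); compound treatment; growth inhibition vs vehicle ctrl.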

[9] = NCI Yeast Anticancer Drug Screen. Data for the mec2-1 strain (AID 157); conditions: S. cerevisiae mec2-1 strain, hits give high values
In short: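 Using mec2-1 yeast: add compound, measure growth, express inhibition versus vehicle-treated cultures.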

[10] = NCI Yeast Anticancer Drug Screen. Data for the rad14 strain (AID 159);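 note: 0% = growth of vehicle-treated control cultures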; conditions: S. cerevisiae rad14 strain growth inhibition, hits give high values
In short: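 Test compounds were applied to a repair-deficient yeast strain. Its growth was then compared with that of cultures given vehicle alone, and inhibition was expressed relative to those controls.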

[11] = NCI Yeast Anticancer Drug Screen. Data for the sgs1 mgt1 strain (AID 161);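 note: 0% = growth of cultures given vehicle only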; conditions: S. cerevisiae sgs1 mgt1 strain, hits give high values
In short: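 This yeast growth screen uses a strain with defined DNA-repair lesions; compound-treated growth is compared with vehicle-treated growth.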

[12] = NCI Yeast Anticancer Drug Screen. Data for the CLN2oe strain (AID 163);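 note: 0% = growth of vehicle-only control cultures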; conditions: S. cerevisiae CLN2oe strain, hits give high values
In short: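 Whole-cell yeast growth assay. A strain engineered for altered cell-cycle control received compound, and inhibition relative to vehicle-treated cultures was recorded.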

[13] = NCI Yeast Anticancer Drug Screen. Data for the cln2 rad14 strain (AID 165);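 note: 0% = growth equal to vehicle treated cultures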; conditions: S. cerevisiae cln2 rad14 strain, hits give high values
In short: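 Yeast strain cln2 rad14, bearing defects in cell cycle control and DNA repair, serves as the test system; values reflect growth inhibition compared with vehicle.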

[14] = NCI Yeast Anticancer Drug Screen. Data for the bub3 strain (AID 167); conditions: S. cerevisiae bub3 mutant strain, hits give high values
In short: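 Yeast carrying a defined mutation is treated with each compound, and growth is compared with that of vehicle-exposed cells to give inhibition.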

[15] = NCI Yeast Anticancer Drug Screen. Data for the wt2 strain (AID 169);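 note: 0% = growth of vehicle-treated yeast cultures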; conditions: S. cerevisiae wt2 strain growth inhibition, hits give high values
In short: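 Treated yeast vs. vehicle-treated yeast: growth inhibition determined.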

[16] = NCI Yeast Anticancer Drug Screen. Data for the mgt1 strain (AID 153); conditions: S. cerevisiae mgt1 mutant growth inhibition, hits give high values
In short: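 Measured: inhibition of mgt1 yeast growth by compound, normalized to vehicle-treated cultures.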

[17] = at 5.0 µM (retest, dose inferred, filed as 0.5)
[18] = at 50.0 µM (retest, dose inferred, filed as 5.0)

Measured: growth inhibition

O=C(O)C1CCCCC1c1c2ccc(=O)cc-2oc2cc(O)ccc12 (stereo unspecified)
active: [1]; at 100.0 µM 86% | [2]; at 100.0 µM 91% | [3]; [18] 93% | [3]; at 50.0 µM 81.5% | [4]; at 100.0 µM 93%
inactive: [1]; at 1.2 µM -26% | [1]; at 3.7 µM -21% | [1]; at 11.0 µM -16% | [1]; at 33.0 µM -1% | [2]; at 1.2 µM -17% | [2]; at 3.7 µM -15% | [2]; at 11.0 µM -15% | [2]; at 33.0 µM 13% | [3]; [17] 47% | [4]; at 1.2 µM -12% | [4]; at 3.7 µM -18% | [4]; at 11.0 µM -3% | [4]; at 33.0 µM 25%

C[C@H](CCC1=NC(C)(C)CO1)C1CCC2[C@@H]3C(O)C[C@@H]4CC(O)CC[C@]4(C)C3CC[C@@]21C (stereo partly specified)
inactive: [5]; at 1.2 µM -3% | [5]; at 3.7 µM -5% | [5]; at 11.0 µM -9% | [6]; at 1.2 µM -3% | [6]; at 3.7 µM -5% | [6]; at 11.0 µM -11% | [6]; at 33.0 µM 37% | [7]; at 1.2 µM -4% | [7]; at 3.7 µM -3% | [7]; at 11.0 µM -3% | [7]; at 33.0 µM -4% | [7]; at 100.0 µM 25% | [8]; at 1.2 µM -3% | [8]; at 3.7 µM -4% | [8]; [17] 1% | [8]; at 11.0 µM -8% | [9]; at 1.2 µM -5% | [9]; at 3.7 µM -3% | [9]; [17] -2% | [9]; at 11.0 µM -6% | [10]; at 1.2 µM -4% | [10]; at 3.7 µM -4% | [10]; at 11.0 µM 1% | [11]; [17] 3% | [12]; at 1.2 µM -6% | [12]; at 3.7 µM -12% | [12]; at 11.0 µM -11% | [12]; at 33.0 µM 62% | [13]; [17] 1% | [14]; at 1.2 µM -3% | [14]; at 3.7 µM -2% | [14]; [17] 0% | [14]; at 11.0 µM -10% | [15]; at 1.2 µM -4% | [15]; at 3.7 µM -7% | [15]; at 11.0 µM -12% | [1]; at 1.2 µM -3% | [1]; at 3.7 µM -6% | [1]; at 11.0 µM -6% | [2]; at 1.2 µM -3% | [2]; at 3.7 µM -4% | [2]; at 11.0 µM -6% | [3]; [17] -7% | [4]; at 1.2 µM -5% | [4]; at 3.7 µM -6% | [4]; at 11.0 µM -6%
active: [5]; at 33.0 µM 70% | [5]; at 100.0 µM 99% | [6]; at 100.0 µM 99% | [8]; at 33.0 µM 76% | [8]; [18] 95% | [8]; at 50.0 µM 99.4% | [8]; at 100.0 µM 99% | [9]; at 33.0 µM 84% | [9]; [18] 98% | [9]; at 50.0 µM 99.8% | [9]; at 100.0 µM 100% | [10]; at 33.0 µM 99% | [10]; at 100.0 µM 100% | [11]; [18] 98% | [11]; at 50.0 µM 99.7% | [12]; at 100.0 µM 99% | [13]; [18] 96% | [13]; at 50.0 µM 97.9% | [14]; at 33.0 µM 79% | [14]; [18] 98% | [14]; at 50.0 µM 98.5% | [14]; at 100.0 µM 99% | [15]; at 33.0 µM 95% | [15]; at 100.0 µM 100% | [1]; at 33.0 µM 87% | [1]; at 100.0 µM 100% | [2]; at 33.0 µM 90% | [2]; at 100.0 µM 100% | [3]; [18] 98% | [3]; at 50.0 µM 99.4% | [4]; at 33.0 µM 96% | [4]; at 100.0 µM 99%

C/C(=N\OCC(O)CNCCSCc1ccccc1)c1ccccc1Cl (stereo unspecified)
active: [5]; at 100.0 µM 80% | [16]; at 33.0 µM 85% | [16]; at 100.0 µM 100% | [9]; at 50.0 µM 82.7% | [9]; at 100.0 µM 88% | [10]; at 11.0 µM 85% | [10]; at 33.0 µM 99% | [10]; at 100.0 µM 99% | [11]; at 50.0 µM 87.5% | [12]; at 100.0 µM 75% | [14]; at 33.0 µM 81% | [14]; [18] 73% | [14]; at 50.0 µM 86% | [14]; at 100.0 µM 97% | [1]; at 33.0 µM 71% | [1]; at 100.0 µM 99% | [2]; at 100.0 µM 97% | [3]; at 50.0 µM 95.3% | [4]; at 33.0 µM 80% | [4]; at 100.0 µM 97%
inactive: [5]; at 1.2 µM 2% | [5]; at 3.7 µM 5% | [5]; at 11.0 µM 26% | [5]; at 33.0 µM 45% | [6]; at 1.2 µM -3% | [6]; at 3.7 µM 0% | [6]; at 11.0 µM 6% | [6]; at 33.0 µM 19% | [6]; at 100.0 µM 40% | [7]; at 1.2 µM -1% | [7]; at 3.7 µM 0% | [7]; at 11.0 µM 2% | [7]; at 33.0 µM 6% | [7]; at 100.0 µM 12% | [16]; at 1.2 µM 4% | [16]; at 3.7 µM 9% | [16]; at 11.0 µM 34% | [9]; at 1.2 µM 3% | [9]; at 3.7 µM 4% | [9]; [17] 2% | [9]; at 11.0 µM 28% | [9]; at 33.0 µM 50% | [9]; [18] 48% | [10]; at 1.2 µM 30% | [10]; at 3.7 µM 46% | [11]; [17] 30% | [11]; [18] 58% | [12]; at 1.2 µM -3% | [12]; at 3.7 µM 12% | [12]; at 11.0 µM 30% | [12]; at 33.0 µM 47% | [13]; [17] 14% | [13]; [18] 61% | [13]; at 50.0 µM 66.8% | [14]; at 1.2 µM 6% | [14]; at 3.7 µM 25% | [14]; [17] 29% | [14]; at 11.0 µM 54% | [1]; at 1.2 µM 3% | [1]; at 3.7 µM 4% | [1]; at 11.0 µM 24% | [2]; at 1.2 µM 8% | [2]; at 3.7 µM 17% | [2]; at 11.0 µM 41% | [2]; at 33.0 µM 69% | [3]; [17] 21% | [3]; [18] 41% | [4]; at 1.2 µM 12% | [4]; at 3.7 µM 32% | [4]; at 11.0 µM 55%
